Luc counter: blocks Kinase-Glo luciferase, a counter-screen artifact | Q27757 | Kinase-Glo luciferase, ATP luminescence, 8 min | Potency, µM (series often up to 38.3 µM), usual class: inhibitors | 200,000 tested, 0.28% active | AID 1379; active = well fitted inhibition curve with a large enough effect; inconclusive = small, poorly fitted or top-dose-only effect; also: nearly all actives have a fitted effect of over 60% in size
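Compound is pinned into ATP-containing buffer (10 uM ATP, imidazole pH 7.2, 7 mM MgCl2). Kinase-Glo luciferase reagent is then added. Light output is recorded following an 8-min room-temperature incubation.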
ALDH1A1 inh: inhibitors of human aldehyde dehydrogenase 1A1 | P00352 | Purified ALDH1A1, NADH fluorescence, propionaldehyde substrate | Potency, µM (highest dose often 75.3 µM), usual class: inhibitors | 220,000 tested, 7.3% active
Target sequence (P00352 whole entry, looked up): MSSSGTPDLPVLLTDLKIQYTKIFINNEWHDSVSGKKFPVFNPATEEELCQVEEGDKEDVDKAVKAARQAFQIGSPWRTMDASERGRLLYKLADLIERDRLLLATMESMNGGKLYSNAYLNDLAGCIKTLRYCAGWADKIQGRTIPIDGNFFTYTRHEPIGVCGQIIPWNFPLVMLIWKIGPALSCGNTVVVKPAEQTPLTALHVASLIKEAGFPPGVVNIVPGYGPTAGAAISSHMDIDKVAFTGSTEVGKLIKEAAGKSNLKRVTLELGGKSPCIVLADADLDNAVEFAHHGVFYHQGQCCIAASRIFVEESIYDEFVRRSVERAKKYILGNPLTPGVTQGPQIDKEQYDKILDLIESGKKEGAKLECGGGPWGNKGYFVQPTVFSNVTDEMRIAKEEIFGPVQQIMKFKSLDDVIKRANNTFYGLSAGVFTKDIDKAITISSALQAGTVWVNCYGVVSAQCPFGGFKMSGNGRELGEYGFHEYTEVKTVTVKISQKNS
HPGD inh: HPGD (human) dehydrogenase inhibition. Potency, µM, usual class: inhibitors. 150,000 tested, 4.3% active. AID 894. purified HPGD, NADH fluorescence kinetic, PGE2 substrate
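NADH formation kinetics: reaction with 30 uM PGE2 and 1 mM NAD+ (final), 20 nM enzyme, Tris-HCl pH 8 with Tween 20, after 15 min compound preincubation at room temperature. Fluorescence change, last versus first of five reads.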
LMNA splice mod: modulators of lamin A splicing | HeLa LMNA splicing GFP/RFP minigene ratio, 48 h | Potency, µM (highest dose often 46.1 µM), hits mostly inhibitors | 200,000 tested, 0.01% active | AID 1487; active = well fitted inhibition curve with a large enough effect in the signal ratio, with a control signal flat, not every such curve was filed as active; inconclusive = small, poorly fitted or top-dose-only effect, or effect the other way, or a change in a side signal; the % refers to the signal ratio
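S3 HeLa cells stably expressing lamin A-EGFP splicing minigene plus DsRed2, 600 cells/well, 48 h compound exposure at 37C. Laser-scanning cytometry; analysed as GFP (500-530 nm)/RFP (575-640 nm) total intensity ratio; 0.5% DMSO vehicle.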
PNC inhibitor: inhibitors of perinucleolar compartment assembly | PC3M PTB-GFP, PNC prevalence imaging, 16 h; active compounds read low | activity change (PNC), negative = inhibition, % at 10 µM | 140,000 tested, 3.1% active | AID 2417;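 active = readout at or below -70, meaning at least 70% loss of cells showing the perinucleolar compartment, a nuclear body marking cancer cells; inconclusive = readout between -30 and a set limit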
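Compounds are pinned in duplicate onto adhered PC3M cells stably expressing GFP-tagged PTB and incubated 16 h at 37 C. Cells are then fixed, nuclei stained with Hoechst, and PNC-positive cells counted.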
Numbers stand for hits; – = inactive; ? = inconclusive; · = not tested or not shown; [ ] = remark or other dose. Only some compounds are listed: those with a hit (about 10% of all), similar ones and a draw of the others. Unless noted, calls follow the shape of the dose curve; as a rule, active = well fitted inhibition curve with a large enough effect (not every such curve was filed as active); inconclusive = small, poorly fitted or top-dose-only effect, or another doubt; inactive = no such curve, though single readings can be large or run the other way.

SMILES | Luc counter | ALDH1A1 inh | HPGD inh | LMNA splice mod | PNC inhibitor
CCN(CC(=O)Nc1cc(C)nn1-c1nc(C)cc(C)n1)Cc1ccccc1 | – | 20µM | – | – | –
Cc1nnc(Sc2cc(C(=O)NCc3ccco3)c3ccccc3n2)s1 | – | ? | 2.2µM | ? | –
COc1cc(OC)cc(C(=O)Nc2nnc(NC(=S)Nc3ccccc3)s2)c1 | – | 22.4µM | – | ? | -100.0
COC(=O)CCCCCN1C(=O)NC(c2ccccc2)C(C(=O)OCc2ccccc2)=C1C (stereo not drawn) | – | ? | – | ? | -92.3
Cn1c(SCC(=O)Nc2ccccc2-c2ccccc2)nnc1-c1ccco1 | – | 8.91µM | – | – | ?
O=[N+]([O-])c1ccc2[nH]c(O)c(N=NC(=S)NCC3CCCO3)c2c1 (stereo not drawn) | – | 0.79µM | – | ? | –
CCOC(=O)/C(C#N)=C\C1=C(N2CCCC2)CC(C)(C)OC1 | – | 14µM | – | – | –
Cc1nnc2c(N3CCN(c4ccccc4F)CC3)nc3ccccc3n12 | · | · | · | – | ·
CCOC(=O)OCC1OC(CCc2ccccc2)CCC1Oc1ccc(OC)cc1 (stereo not drawn) | · | –[13.5 µM] | · | · | ·
Cc1ccc(S(=O)(=O)N2c3ccc(S(N)(=O)=O)cc3CC2C)cc1 (stereo not drawn) | – | 25µM | – | – | –
NC(=S)NCCCC(N)C(=O)O (stereo not drawn) | – | 2.5µM | – | – | ·
Cc1cnc(CNc2ncncc2-c2c(C)noc2C)cn1 | · | – | · | ? | ·
Cn1cccc1CC(=O)NNC(=S)NC(=O)c1ccccc1Br | – | – | · | ? | ·
CC1(C)CC(=O)C2=C(C1)OC(c1ccc(O)cc1)C(C#N)=C2N (stereo not drawn) | – | 1.1µM | – | ? | –
CC(NS(=O)(=O)c1ccc(Br)cc1)C(=O)NCc1ccc2c(c1)OCO2 (stereo not drawn) | – | – | · | · | ·
Cc1ccc2cccnc2c1 | · | ? | – | · | ·
CS(=O)(=O)N(CC(=O)NCCSCc1ccco1)c1ccc2c(c1)OCO2 | – | ? | · | – | ·
Cc1[nH][nH]c(=O)c1C(c1c(C)[nH][nH]c1=O)c1cn(C)c2ccccc12 | – | ? | · | · | ·
CCOC(=O)c1c(-c2ccccc2)csc1NC(=O)CSc1nnnn1C | – | – | 31.6µM | ? | –
Cc1cccc(-c2nc3scc(CCNS(=O)(=O)c4ccc(Oc5ccccc5)cc4)n3n2)c1 | · | · | · | – | ·
O=C(NCc1ccc2c(c1)CCN2C(=O)c1ccncc1)c1cccc(Cl)c1 | · | · | · | – | ·
CCc1ccc(NC(=O)CSC2=Nc3ccccc3C3=NC(CCC(=O)NCc4ccco4)C(=O)N23)cc1 (stereo not drawn) | · | · | · | – | ·
Cc1ccccc1-n1c(=O)cc(NCc2ccc3c(c2)OCO3)[nH]c1=O | – | 14µM | – | ? | –
COCCn1c(C)cc(C(=O)COC(=O)c2n[nH]c3ccccc23)c1C | ? | – | – | – | ?
COc1ccc(NC(=O)C(C)NS(=O)(=O)c2ccccc2)cc1Cl (stereo not drawn) | – | ? | – | – | –
SMILES | Luc counter | ALDH1A1 inh | HPGD inh | LMNA splice mod | PNC inhibitor
Cc1cc(NC(=O)CSc2nc3cc(Cl)ccc3s2)no1 | – | – | – | – | –
c1ccc(-c2nc(-c3ccco3)cs2)nc1 | – | ? | – | – | -100.0
Cn1c(C(=O)N2CCCC(C(=O)NCCCc3ccccc3)C2)cc2sccc21 (stereo not drawn) | – | 14µM | – | ? | –
CCOC(=O)CC(=O)CSc1nc2sc(C)cc2c(=O)n1Cc1ccco1 | – | 0.562µM | 28.2µM | – | –
CN(C(=O)Cn1cc(S(=O)(=O)Cc2ccccc2Cl)c2ccccc21)c1ccccc1 | · | · | · | – | ·
S=c1[nH]nc(-c2cc(-c3ccccc3)n[nH]2)n1/N=C/c1ccc(Br)s1 | · | – | · | · | ·
O=C(CONS(=O)(=O)c1ccc(Cl)cc1)NCCNc1ncc(C(F)(F)F)cc1Cl | – | 13µM | · | – | ·
C=C(C)C1CC=C(C)/C(=N/NC(=O)c2ccc(NC(=O)c3cccc(C)c3)cc2)C1 (stereo not drawn) | – | – | – | – | –
COc1cccc(OC)c1C(=O)NC(=S)Nc1ccc2c(c1)OCCO2 | – | – | · | · | ·
CN(c1ccc(C(=O)NCc2ccco2)cc1)S(C)(=O)=O | – | – | – | – | –
CCC1=C2CC[C@H]3C(=O)N(c4ccccc4)C(=O)[C@H]3[C@H]2[C@@]2(Cc3ccccc3)C(=NCCc3c[nH]c4ccccc34)OC(=O)N2C1=O | – | – | – | · | ·
CCn1c(=O)c([N+](=O)[O-])c(NCC(O)c2ccccc2)c2ccccc21 (stereo not drawn) | – | ? | 15.8µM | ? | ?
CC1(C)SC(=S)N(NC(=O)Nc2ccccc2)C1N(O)C(=O)Nc1ccccc1 (stereo not drawn) | – | – | – | – | –
Cn1c(SCC(=O)c2ccc3c(c2)NC(=O)CO3)nc2ccccc21 | – | – | · | · | ·
Clc1ccc(-c2nc(N3CCCCC3)nc3ccccc23)cc1 | – | – | – | – | -100
CCOC(=O)/C(=C\c1ccc(Cl)cc1)c1nc2sc(C)c(C)c2c(=O)[nH]1 | – | 25µM | 22µM | ? | –
Fc1ccc(C[n+]2csc3ccccc32)cc1 | – | 4µM | 10µM | ? | –
CC(C)CN(C(=O)CN1CCN(c2ccccc2O)CC1)c1c(N)n(CC(C)C)c(=O)[nH]c1=O | – | – | – | – | -86
Cc1cccc(NC(=O)CCC(=O)N/N=C/c2ccco2)c1 | – | – | – | – | –
CC1(C)CC(=O)C2=C(C1)OC(c1ccncc1)C(C#N)=C2N (stereo not drawn) | – | ? | – | – | –
O=C1COc2ccc(N3C(=O)C=CC3=O)cc2N1 | – | 6.3µM | · | · | ·
COc1ccc(CCNC(=O)COC(=O)c2cnc(C)cn2)cc1OC | – | 13µM | – | – | –
CN(C)c1ccc(/C=N/N2C(=S)SC(C)(C)C2N(O)C(=O)Nc2ccc([N+](=O)[O-])cc2)cc1 (stereo not drawn) | – | 13µM | – | – | –
Nc1cccc(S(=O)(=O)O)c1 | · | ? | – | · | ·
COc1ccc(NC(=O)c2cc(S(=O)(=O)N3CCCCCC3)cn2C)cc1Cl | · | · | · | – | ·
SMILES | Luc counter | ALDH1A1 inh | HPGD inh | LMNA splice mod | PNC inhibitor
CCOC(=O)CSc1nn(C)c(=S)s1 | – | ? | ? | – | –
CCC(C(=O)Nc1sc(C(N)=O)c(C)c1C(=O)OC)c1ccccc1 (stereo not drawn) | – | 13µM | · | · | ·
Cc1ccc(S(=O)(=O)O)cc1C | · | – | – | ? | ·
COc1cccc(N2CCN(C(=O)c3cc4c(=O)n(Cc5ccco5)ccc4nc3C)CC2)c1 | · | · | · | – | ·
O=C(CSc1nnc(-c2c[nH]c3ccccc23)o1)N1c2ccccc2CCc2ccccc21 | – | 3.5µM | – | ? | –
Cc1ccc(C(=O)NNC(=O)c2cc(OCC(F)(F)F)ccc2OCC(F)(F)F)cc1 | – | – | – | – | –
